Experimental data: PubChem BioAssay (NCATS)
Inconclusive results are not listed. Unmarked numbers belong to inactive results. Calls of active or inactive are those of the source. Calls follow the shape of the dose curve; as a rule, active = well fitted inhibition curve with a large enough effect; inconclusive = small, poorly fitted or top-dose-only effect, or effect the other way; inactive = no such curve, though single readings can be large or run the other way.

assay: Quantitative high throughput screen for delayed death inhibitors of the malarial parasite plastid, 96 hour incubation (AID 488745); conditions: Plasmodium falciparum growth; series mostly up to 28.7 µM; activity change, negative = inhibition: at the top concentration; also: nearly all actives have a fitted effect of over 70% in size
Excerpt: NIH Molecular Libraries Probe Production Network [MLPCN]
NIH Chemical Genomics Center [NCGC]
Assay Provider: David Fidock and Eric Ekland, Columbia University
The goal of this screen is to discover new antimalarial compounds that act by inhibiting the development of the apicoplast in the malarial parasite Plasmodium falciparum. The biochemical processes that make this organelle essential for erythrocytic stage parasites are not well understood. However, antibiotics such as azithromycin and tetracycline, which target the apicoplast translational machinery, have a potent antimalarial effect.
We have developed a cell-based assay that measures parasite growth based on the expression of an integrated copy of a firefly luciferase reporter. To detect small molecules that cause this 'delayed death' phenotype, erythrocytes infected with the luciferase-expressing parasites were incubated with compounds for either one or two generations, corresponding to 48 and 96 hours, respectively. Compounds that inhibit parasite growth in the second generation, but not the first, should be enriched in antimalarials that target the apicoplast. Growth inhibition is detected by a decrease in luciferase activity
Four microliters of culture medium (RPMI 1640 with 0.5% w/v Albumax (GIBCO), 24 mM sodium bicarbonate and 10 ug/mL gentamycin) were dispensed by a Multi-drop Combi into white solid 1536-well plates (Grenier) and 23 nL compound was added by a pin tool. Four microliters of infected erythrocytes (2% hematocrit, 0.1% parasitemia final concentration) in culture medium were dispensed and the plates incubated for 96 hours at 37 C in 5% CO2. Two microliters of luciferase detection reagent was added and luminescence was detected by a ViewLux (PerkinElmer) reader
% is scaled to controls: 0 for no effect and ±100 for the full control effect; potency is read from the fitted curve at half-maximal effect.

Row | SMILES | activity change, negative = inhibition [%] | Potency
1 | CC(NC(C)(C)C)C(=O)c1cccc(Cl)c1 (stereo not drawn) | 1.69 | 
2 | CN1C(=O)CCS(=O)(=O)C1c1ccc(Cl)cc1 (stereo not drawn) | 5.55 | 
3 | CCCCC/C=C\C/C=C\C/C=C\C/C=C\CCCC(=O)NCC(=O)O | -2.19 | 
4 | CCC1(c2ccc(N)cc2)CCC(=O)NC1=O (stereo not drawn) | 2.41 | 
5 | NCCc1ccc(O)cc1 | -3.44 | 
6 | CC(C)(C)NCC(O)c1ccccc1Cl (stereo not drawn) | -8.59 | 
7 | CC(C)c1cccc(C(C)C)c1O | 11.3 | 
8 | C=C(C)[C@H]1CN[C@H](C(=O)O)[C@H]1CC(=O)O | 18 | 
9 | O=c1[nH]oc2c1CCNC2 | 30.8 | 
10 | CC(C)N(CCC(C(N)=O)(c1ccccc1)c1ccccn1)C(C)C (stereo not drawn) | -4.23 | 
11 | O=P1(N(CCCl)CCCl)NCCCO1 (stereo not drawn) | 3.08 | 
12 | O=C(O)CCCc1ccc(N(CCCl)CCCl)cc1 | 3.95 | 
13 | CC(=O)N1CCN(c2ccc(OC[C@H]3CO[C@](Cn4ccnc4)(c4ccc(Cl)cc4Cl)O3)cc2)CC1 |  | 11.7 µM (active)
